Experimental data from PubChem BioAssay AID1159580 (chemical genetic matrix, 2015).
Out of some 5,500 compounds screened, about 2,000 (36%) were called active. Inconclusive results (about 18%) are left out. Rule as the data show it: active = normalized growth mostly below about 0.91 (no sharp cut-off); inconclusive = no clear call, values can overlap the other calls; inactive = mostly above about 0.92. The list shows a part of the results.

Experiment: chemical genetic growth profiling, strain panel (AID 1159580);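 also: tested at 20 µM; growth read once vehicle control cultures reached saturation at 30 °C; 1 = growth at the plate median or of vehicle wells; lower values mean less growth of the strain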
Details: growth OD

Measured: normalized growth

CC(=O)OCC1(C)CCC2(C)CCC3(C)C4=CCc5c(cc(OC(C)=O)c(OC(C)=O)c5C)C4(C)CCC3(C)C2C1 (stereo not drawn)
inactive: S. cerevisiae deletion strains, locus YAL013W, strain DEP1, hits give low values 1.01 | S. cerevisiae deletion strains, locus YBR021W, strain FUR4, hits give low values 0.994 | S. cerevisiae deletion strains, locus YBR229C, strain ROT2, hits give low values 1.02 | S. cerevisiae deletion strains, locus YCL029C, strain bik1, hits give low values 1.01 | S. cerevisiae deletion strains, locus YDL035C, strain GPR1, hits give low values 1.02 | S. cerevisiae deletion strains, locus YDL074C, strain BRE1, hits give low values 1.04 | S. cerevisiae deletion strains, locus YDL101C, strain DUN1, hits give low values 1.02 | S. cerevisiae deletion strains, locus YDL185W, strain tfp1, hits give low values 1.01 | S. cerevisiae deletion strains, locus YDL192W, strain arf1, hits give low values 1.01 | S. cerevisiae deletion strains, locus YDR101C, strain arx1, hits give low values 0.974 | S. cerevisiae deletion strains, locus YDR162C, strain NBP2, hits give low values 1.04 | S. cerevisiae deletion strains, locus YDR318W, strain mcm21, hits give low values 1.01 | S. cerevisiae deletion strains, locus YDR388W, hits give low values 0.997 | S. cerevisiae deletion strains, locus YDR502C, strain sam2, hits give low values 0.984 | S. cerevisiae deletion strains, locus YEL061C, strain CIN8, hits give low values 1.01 | S. cerevisiae deletion strains, locus YER110C, hits give low values 0.999 | S. cerevisiae deletion strains, locus YER155C, strain BEM2, hits give low values 1.01 | S. cerevisiae deletion strains, locus YER167W, strain BCK2, hits give low values 1 | S. cerevisiae deletion strains, locus YGL078C, strain dbp3, hits give low values 1 | S. cerevisiae deletion strains, locus YGL086W, strain mad1, hits give low values 0.998 | S. cerevisiae deletion strains, locus YGL248W, strain PDE1, hits give low values 1.04 | S. cerevisiae deletion strains, locus YGR135W, strain pre9, hits give low values 1 | S. cerevisiae deletion strains, locus YGR252W, strain gcn5, hits give low values 0.992 | S. cerevisiae deletion strains, locus YHR030C, strain SLT2, hits give low values 1.02 | S. cerevisiae deletion strains, locus YHR079C, strain IRE1 (second series), hits give low values 1 | S. cerevisiae deletion strains, locus YHR094C, strain hxt1, hits give low values 1.02 | S. cerevisiae deletion strains, locus YHR129C, strain ARP1, hits give low values 1.02 | S. cerevisiae deletion strains, locus YHR200W, strain rpn10, hits give low values 1.01 | S. cerevisiae deletion strains, locus YIL066C, strain RNR3, hits give low values 1.02 | S. cerevisiae deletion strains, locus YIL073C, strain SPO22, hits give low values 1.02 | S. cerevisiae deletion strains, locus YIL125W, strain kgd1, hits give low values 1 | S. cerevisiae deletion strains, locus YIR030C, strain dcg1, hits give low values 1 | S. cerevisiae deletion strains, locus YJL095W, strain BCK1, hits give low values 1.04 | S. cerevisiae deletion strains, locus YJL134W, strain LCB3, hits give low values 1.01 | S. cerevisiae deletion strains, locus YJL168C, strain set2, hits give low values 1.01 | S. cerevisiae deletion strains, locus YJL187C, strain SWE1 (second series), hits give low values 1.02 | S. cerevisiae deletion strains, locus YJR043C, strain POL32, hits give low values 1.02 | S. cerevisiae deletion strains, locus YKL068W, hits give low values 1.01 | S. cerevisiae deletion strains, locus YKR001C, strain vps1, hits give low values 0.997 | S. cerevisiae deletion strains, locus YLR039C, strain RIC1, hits give low values 1.03 | S. cerevisiae deletion strains, locus YLR058C, strain SHM2, hits give low values 1.02 | S. cerevisiae deletion strains, locus YLR102C, strain apc9, hits give low values 1 | S. cerevisiae deletion strains, locus YLR262C, strain YPT6, hits give low values 1.07 | S. cerevisiae deletion strains, locus YLR268W, strain sec22, hits give low values 1 | S. cerevisiae deletion strains, locus YLR330W, strain CHS5, hits give low values 1.01 | S. cerevisiae deletion strains, locus YLR342W, strain FKS1 (second series), hits give low values 1.01 | S. cerevisiae deletion strains, locus YLR371W, strain rom2, hits give low values 1.01 | S. cerevisiae deletion strains, locus YLR418C, strain cdc73, hits give low values 1.07 | S. cerevisiae deletion strains, locus YML016C, strain PPZ1, hits give low values 1.02 | S. cerevisiae deletion strains, locus YML032C, strain rad52, hits give low values 1 | S. cerevisiae deletion strains, locus YML124C, strain tub3, hits give low values 0.997 | S. cerevisiae deletion strains, locus YMR078C, strain ctf18, hits give low values 1.01 | S. cerevisiae deletion strains, locus YMR223W, strain ubp8, hits give low values 1.01 | S. cerevisiae deletion strains, locus YMR307W, strain GAS1, hits give low values 1.07 | S. cerevisiae deletion strains, locus YNL067W, strain RPL9B, hits give low values 1.03 | S. cerevisiae deletion strains, locus YNL128W, strain TEP1, hits give low values 1.01 | S. cerevisiae deletion strains, locus YNL153C, strain GIM3, hits give low values 1.02 | S. cerevisiae deletion strains, locus YNL233W, strain BNI4, hits give low values 1.03 | S. cerevisiae deletion strains, locus YNL250W, strain rad50, hits give low values 1 | S. cerevisiae deletion strains, locus YNL271C, strain bni1, hits give low values 0.999 | S. cerevisiae deletion strains, locus YNL298W, strain CLA4, hits give low values 1 | S. cerevisiae deletion strains, locus YNL307C, strain MCK1, hits give low values 1 | S. cerevisiae deletion strains, locus YNL322C, strain KRE1, hits give low values 1.02 | S. cerevisiae deletion strains, locus YNR052C, strain pop2, hits give low values 1.01 | S. cerevisiae deletion strains, locus YOL012C, strain htz1 1.15 | S. cerevisiae deletion strains, locus YOL147C, strain pex11, hits give low values 0.993 | S. cerevisiae deletion strains, locus YOR061W, strain CKA2, hits give low values 1.02 | S. cerevisiae deletion strains, locus YOR069W, strain VPS5, hits give low values 1.01 | S. cerevisiae deletion strains, locus YOR136W, strain idh2, hits give low values 0.998 | S. cerevisiae deletion strains, locus YOR144C, strain elg1, hits give low values 0.994 | S. cerevisiae deletion strains, locus YOR184W, strain ser1, hits give low values 1.04 | S. cerevisiae deletion strains, locus YOR316C, strain cot1, hits give low values 1 | S. cerevisiae deletion strains, locus YPR119W, strain clb2, hits give low values 1 | S. cerevisiae deletion strains, locus YPR141C, strain kar3, hits give low values 1.01 | S. cerevisiae deletion strains, locus YPR163C, strain tif3, hits give low values 1.02 | S. cerevisiae deletion strains, locus YPR167C, strain met16, hits give low values 1 | S. cerevisiae deletion strains, strain wtn01, hits give low values 1.03 | S. cerevisiae strains, strain wild type, hits give low values 0.992
